According to ChEMBL document CHEMBL4513216, “Probing the Open Global Health Chemical Diversity Library for Multistage-Active Starting Points for Next-Generation Antimalarials” (ACS Infect Dis, 2020):
Screen size: about 65,000 compounds; about 2,100 (3.2%) showed an effect of 50% or more. The median lay at about -52%. The sample holds strong results, similar compounds and a random draw of the others, so the mix is not that of the screen.

What follows are compounds tested on Plasmodium falciparum (assay: Screen against P. falciparum Asexual Blood Stage (ABS), at 5uM). Settings: tested at 5 uM.
Type: functional, Dd2

Row | Structure (SMILES) | INHIBITION
1 | COCCN1CCCC2(CCN(c3ccsc3)C2=O)C1 (centres undefined) | 16%
2 | CCN1CCN(C2CCN(Cc3nnc(C(C)(C)C)o3)CC2)C1=O | -29.7%
3 | CN(C)c1ncc(CNC(=O)Nc2ccccc2C(F)(F)F)n1C | -113%
4 | Cc1c(C(=O)O)cnn1-c1ccc(-c2nc(C(C)(C)C)no2)cn1 | -116%
5 | Cc1cc(CN2C[C@@H](C)[C@@]3(CCN(C)C3=O)C2)oc1C | -1.06%
6 | CC(C)CNc1cc(-c2c[nH]nc2C2CCN(C(=O)C3CC3)C2)ccn1 (centres undefined) | 84.6%
7 | CCCc1nc(C)c(C(=O)NCCn2nc3ccccn3c2=O)s1 | -201%
8 | COc1nn(C)c2c1CCCN(C(=O)c1cccs1)C2 | -22.1%
9 | CNc1nc(CNC(=O)Nc2cccc(CSC)c2)cs1 | 28.7%
10 | Cc1noc(NC(=O)c2cccc(Br)c2)n1 | -81.9%
11 | CCc1nc2n(n1)CC(NCc1nnc(C(C)C)o1)CC2 (centres undefined) | -107%
12 | Cc1cc2n(n1)CC(CNCc1ccc(-n3cccn3)cc1)CN2 (centres undefined) | 53.4%
13 | O=C(NC1CC1)N1CCOCC2(C1)CN(c1ccccc1)C(=O)CO2 (centres undefined) | -77.9%
14 | COCCn1cncc1CN1CCCC(C(=O)Cc2ccccc2)C1 (centres undefined) | -43.6%
15 | COc1cc(CNCc2ccco2)ccc1OCCO | -66.2%
16 | CC(C)Oc1ccc(CN2CCC(c3n[nH]c4ncccc34)CC2)cc1 | -69.9%
17 | CCS(=O)(=O)CC(=O)NC(c1ccccc1)C1CCCC1 (centres undefined) | -30%
18 | COCCNC(=O)c1nnc2ccc(N3CCOCC3)cc2n1 | -19.6%
19 | CN(C)CC(=O)N1CCC2(CC(=O)N(c3cccc(C#N)c3)C2)C1 (centres undefined) | -30%
20 | CC(C(=O)N1CCN(Cc2ccc(C#N)cc2)CC1)n1ccnc1 (centres undefined) | -162%
21 | CO[C@H]1CN(C(C)C)C[C@@H]1NC(=O)c1cc(-c2ccccc2F)n[nH]1 | -41.9%
22 | Cc1cnn(CCNCc2csc(-c3ccco3)n2)c1 | 54.9%
23 | Cc1csc2c(N3CCC(NCCc4ccnn4C)CC3)ncnc12 | -18.8%
24 | CCOC(=O)C1CCN(C(=O)c2cnn(-c3ccccc3F)c2N)CC1 | -221%
25 | COc1ccccc1COCC(O)CN(C)Cc1cccc(Cl)c1 (centres undefined) | -93.4%
26 | O=C(c1cc(Cl)ccc1OC1CCN(C2CCCC2)CC1)N1CCCO1 | 53.5%
27 | NCC1Cc2cccc(-c3nccc(N4CCC(O)CC4)n3)c2O1 (centres undefined) | 20.4%
28 | CC(C)CC(=O)Nc1cccc(CNCc2cccs2)c1 | -70.1%
29 | Cc1cc(C(=O)N2CCO[C@H]3[C@H](Oc4ccccn4)CC[C@@H]32)c(C)[nH]1 | 51.5%
